Data taken from PubChem BioAssay AID1159580 (chemical genetic matrix, 2015).
Several values for one entry are separate records, joined by “and”; a condition that tells them apart may be missing. Identical values can stand only once. Hit rate of the full screen: of about 5,500 compounds, about 2,000 (36%) were called active. Roughly 18% stayed inconclusive and do not appear here. Cut-off read from the data, not from the text of the source: active = normalized growth mostly below about 0.91 (no sharp cut-off); inconclusive = no clear call, values can overlap the other calls; inactive = mostly above about 0.92. The list shows a part of the results.

Assay: chemical genetic growth profiling, strain panel (AID 1159580);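 note: tested at 20 µM; growth read once vehicle control cultures reached saturation at 30 °C; 1 = growth at the plate median or of vehicle wells; lower values mean less growth of the strain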
Settings: S. cerevisiae deletion strains, growth OD

Measured: normalized growth

O=C(O)c1cc(=O)c2cccc(O)c2[nH]1
inactive: locus YAL013W, strain DEP1, hits give low values 0.999 | locus YAL021C, strain ccr4, hits give low values 0.995 | locus YAL026C, strain drs2, hits give low values 1.03 | locus YAL030W, strain snc1, hits give low values 1.01 | locus YBL061C, strain skt5, hits give low values 1.02 | locus YBR009C, strain hhf1, hits give low values 1 | locus YBR021W, strain FUR4, hits give low values 1.03 | locus YBR023C, strain chs3, hits give low values 1.03 | locus YBR171W, strain sec66, hits give low values 1.03 | locus YBR229C, strain ROT2, hits give low values 0.999 | locus YBR231C, strain swc5, hits give low values 1.01 | locus YBR279W, strain paf1, hits give low values 0.984 | locus YCL011C, strain gbp2, hits give low values 1.02 | locus YCL016C, strain dcc1, hits give low values 1.05 | locus YCL029C, strain bik1, hits give low values 0.953 | locus YCL061C, strain MRC1, hits give low values 1.02 | locus YCL069W, strain vba3, hits give low values 1.01 | locus YCR088W, strain abp1, hits give low values 1.02 | locus YDL005C, strain med2, hits give low values 1.01 | locus YDL035C, strain GPR1, hits give low values 1.02 | locus YDL040C, strain nat1, hits give low values 1 | locus YDL074C, strain BRE1, hits give low values 0.995 | locus YDL101C, strain DUN1, hits give low values 0.988 | locus YDL134C, strain PPH21, hits give low values 1.01 | locus YDL185W, strain tfp1, hits give low values 0.959 | locus YDL192W, strain arf1, hits give low values 0.985 | locus YDR001C, strain nth1, hits give low values 1.01 | locus YDR069C, strain doa4, hits give low values 1.03 | locus YDR101C, strain arx1, hits give low values 0.977 | locus YDR137W, strain rgp1, hits give low values 1.01 | locus YDR150W, strain NUM1, hits give low values 0.97 | locus YDR159W, strain sac3, hits give low values 0.981 | locus YDR162C, strain NBP2, hits give low values 1 | locus YDR195W, strain ref2 1 | locus YDR297W, strain sur2, hits give low values 1.01 | locus YDR318W, strain mcm21, hits give low values 0.981 | locus YDR334W, strain swr1, hits give low values 1.02 | locus YDR335W, strain msn5, hits give low values 1.04 | locus YDR388W, hits give low values 0.995 | locus YDR392W, strain spt3, hits give low values 1.08 | locus YDR502C, strain sam2, hits give low values 0.985 | locus YEL003W, strain gim4, hits give low values 1.01 | locus YEL037C, strain rad23, hits give low values 1.01 | locus YEL061C, strain CIN8 (second series), hits give low values 1.02 | locus YEL061C, strain CIN8, hits give low values 0.993 | locus YER015W, strain faa2, hits give low values 1.02 | locus YER016W, strain bim1, hits give low values 1.04 | locus YER110C, hits give low values 0.974 | locus YER111C, strain swi4, hits give low values 1.01 | locus YER155C, strain BEM2 (second series), hits give low values 1.03 | locus YER155C, strain BEM2, hits give low values 0.998 | locus YER167W, strain BCK2, hits give low values 0.994 | locus YFR010W, strain ubp6, hits give low values 1.01 | locus YGL078C, strain dbp3, hits give low values 0.987 | locus YGL086W, strain mad1, hits give low values 0.993 | locus YGL167C, strain pmr1, hits give low values 1.01 | locus YGL173C, strain kem1, hits give low values 1.01 | locus YGL227W, strain vid30, hits give low values 1.01 | locus YGL240W, strain doc1, hits give low values 0.999 | locus YGL248W, strain PDE1, hits give low values 0.991 | locus YGL253W, strain hxk2, hits give low values 1.03 | locus YGR078C, strain PAC10, hits give low values 0.98 | locus YGR135W, strain pre9, hits give low values 0.986 | locus YGR229C, strain SMI1, hits give low values 1.02 | locus YGR252W, strain gcn5, hits give low values 1.15 | locus YHR013C, strain ard1, hits give low values 1.01 | locus YHR027C, strain rpn1, hits give low values 1.03 | locus YHR030C, strain SLT2, hits give low values 0.985 and 0.961 | locus YHR079C, strain IRE1 (second series), hits give low values 0.985 | locus YHR079C, strain IRE1, hits give low values 0.962 | locus YHR094C, strain hxt1, hits give low values 0.964 | locus YHR129C, strain ARP1, hits give low values 0.987 | locus YHR142W, strain chs7, hits give low values 1.03 | locus YHR200W, strain rpn10, hits give low values 0.984 | locus YIL066C, strain RNR3, hits give low values 0.994 | locus YIL073C, strain SPO22, hits give low values 0.949 | locus YIL125W, strain kgd1, hits give low values 0.975 | locus YIR030C, strain dcg1, hits give low values 0.99 | locus YJL092W, strain hpr5, hits give low values 1.02 | locus YJL095W, strain BCK1 (second series), hits give low values 1.03 | locus YJL095W, strain BCK1, hits give low values 0.982 and 0.975 | locus YJL115W, strain asf1, hits give low values 1.01 | locus YJL129C, strain trk1, hits give low values 1.03 | locus YJL134W, strain LCB3, hits give low values 0.992 | locus YJL154C, strain vps35, hits give low values 1.01 | locus YJL164C, strain tpk1, hits give low values 1.01 | locus YJL166W, strain qcr8, hits give low values 0.996 | locus YJL168C, strain set2, hits give low values 0.981 | locus YJL187C, strain SWE1 (second series), hits give low values 0.95 | locus YJL187C, strain SWE1, hits give low values 1.03 | locus YJR043C, strain POL32, hits give low values 0.987 | locus YJR066W, strain TOR1, hits give low values 0.928
